The values below come from PubChem BioAssay AID623970 (The Scripps Research Institute Molecular Screening Center, 2012).

Values without a mark were called inactive. Calls of active or inactive are those of the source. Cut-off read from the data, not from the text of the source: active = IC50 below about 90 µM; inactive = the rest.

The experiment is described as follows: DNA binding via SYBR dye displacement, late-stage follow-up, artefact control for HCV NS3 helicase inhibitor project, biochemical, fluorescence (AID 623970).
What is called IC50 is the concentration at which inhibition is half-maximal. `Cc1ccc2nc(-c3ccc(NC(=O)c4ccc(NC(=O)c5ccc(NC(=O)OCC6c7ccccc7-c7ccccc76)cc5)cc4)cc3)sc2c1S(=O)(=O)O`: the IC50 is above 100 µM.
Take `Cc1ccc2nc(-c3ccc4nc(-c5ccc(N(C)C(=O)c6ccc7ccccc7c6)cc5)sc4c3)sc2c1S(=O)(=O)O`: the IC50 was above 100 µM.
Turning to `Cc1ccc2nc(-c3ccc4nc(-c5ccc(NC(=O)c6ccc(Cl)c(Cl)c6)cc5)sc4c3)sc2c1S(=O)(=O)O`, the IC50 was 30 µM (active).
With `CCOc1ccc2c(NNC(=O)c3cnccn3)c3c(nc2c1)CCCC3` the figure was above 100 µM.
With `Cc1ccc2nc(-c3ccc(NC(=O)c4ccc(NS(=O)(=O)c5ccccc5)cc4)cc3)sc2c1S(=O)(=O)O` the figure was above 100 µM; with `Cc1ccc2nc(-c3ccc(NC(=O)c4ccc(N)cc4)cc3)sc2c1S(=O)(=O)O`, above 100 µM; with `Cc1ccc2nc(-c3ccc4nc(-c5ccc(NC(=O)c6ccccc6C(F)(F)F)cc5)sc4c3)sc2c1S(=O)(=O)O`, above 100 µM.
Take `Cc1cc(C(O)(c2ccc(Nc3ccccc3)cc2)c2ccc(Nc3ccc(S(=O)(=O)O)cc3)cc2)ccc1N` (stereo not drawn): the half-inhibitory concentration (IC50) is 17 µM (active).
In the case of `Cc1ccc2nc(-c3ccc4nc(-c5ccc(NS(=O)(=O)c6ccc(C(F)(F)F)cc6)cc5)sc4c3)sc2c1S(=O)(=O)O`, the IC50 is 82 µM (active).
Consider `NS(=O)(=O)c1ccc2nc(NC(=O)c3ccc4ncsc4c3)sc2c1`, for which the IC50 is above 100 µM.
With `Cc1ccc2nc(-c3ccc4nc(-c5ccc(NC(=O)c6ccc(Cl)cc6)cc5)sc4c3)sc2c1S(=O)(=O)O` the figure was 31 µM (active); with `Cc1ccc2nc(-c3ccc4nc(-c5ccc(NC(=O)c6ccccc6)cc5)sc4c3)sc2c1S(=O)(=O)O`, above 100 µM; with `COc1ccc(S(=O)(=O)Nc2ccc(-c3nc4ccc(-c5nc6ccc(C)c(S(=O)(=O)O)c6s5)cc4s3)cc2)cc1`, 42 µM (active).
Regarding `Cc1ccc2nc(-c3ccc4nc(-c5ccc(NC(=O)c6cccnc6)cc5)sc4c3)sc2c1S(=O)(=O)O`, the IC50 is above 100 µM.
With `Cc1ccc2nc(-c3ccc4nc(-c5ccc(NC(=O)Nc6ccc(Cl)cc6)cc5)sc4c3)sc2c1S(=O)(=O)O`, the IC50 is 8 µM (active).
Regarding `Cc1ccc2nc(-c3ccc(NC(=O)c4ccc(NC(=O)c5ccc(N)cc5)cc4)cc3)sc2c1S(=O)(=O)O`, the IC50 was above 100 µM.
As to `Cc1ccc(NC(=O)Nc2ccc(-c3nc4ccc(-c5nc6ccc(C)c(S(=O)(=O)O)c6s5)cc4s3)cc2)cc1`, the IC50 is 18 µM (active).
Regarding `Cc1ccc2nc(-c3ccc(NC(=O)c4ccc(NC(=O)Nc5ccccc5)cc4)cc3)sc2c1S(=O)(=O)O`, the IC50 is above 100 µM.
`Cc1cc2sc(-c3ccc4nc(-c5ccc(N)cc5)sc4c3)nc2cc1S(=O)(=O)O`: the IC50 is 32 µM (active).
Regarding `Cc1ccc2nc(-c3ccc4nc(-c5ccc(NC(=O)c6ccncc6)cc5)sc4c3)sc2c1S(=O)(=O)O`, the IC50 was above 100 µM.
In the case of `CCN(CC)c1ccc(-c2nc3ccc(C)c(S(=O)(=O)O)c3s2)cc1`, the IC50 is above 100 µM.
For the compound `Cc1ccc2nc(-c3ccc4nc(-c5ccc(NC(=O)c6cc(C(F)(F)F)ccc6F)cc5)sc4c3)sc2c1S(=O)(=O)O`, the IC50 was above 100 µM.
For `Cc1ccc2nc(-c3ccc4nc(-c5ccc(NC(=S)Nc6ccccc6)cc5)sc4c3)sc2c1S(=O)(=O)O`, the IC50 was 30 µM (active).
Take `Cc1ccc2nc(-c3ccc4nc(-c5ccc(NC(=O)c6cc(F)cc(C(F)(F)F)c6)cc5)sc4c3)sc2c1S(=O)(=O)O`: the IC50 is above 100 µM.
Next, `Cc1ccc2nc(-c3ccc4nc(-c5ccc6nc(-c7ccc(N)cc7)sc6c5)sc4c3)sc2c1S(=O)(=O)O` (tested in a mixture with another compound): 43 µM (active); `Cc1ccc2nc(-c3ccc4nc(-c5ccc(NC(=O)Nc6ccc(C(F)(F)F)cc6)cc5)sc4c3)sc2c1S(=O)(=O)O`: 18 µM (active).
In the case of `Cc1ccc2c(sc(-c3ccc4c(c3)sc(-c3ccc5c(c3)sc(-c3ccc(N(C)C)cc3)[n+]5C)[n+]4C)[n+]2C)c1S(=O)(=O)O` (tested in a mixture with another compound), the IC50 was 61 µM (active).
Consider `COc1ccc(NC(=O)Nc2ccc(-c3nc4ccc(-c5nc6ccc(C)c(S(=O)(=O)O)c6s5)cc4s3)cc2)cc1`, for which the IC50 is 73 µM (active).
